{"source": "PubChem BioAssay (Tox21)", "note": "Records with an inconclusive call do not appear. Activity calls are given as the source filed them. The call rests on the fitted dose curve.", "data": [{"test": "qHTS assay to identify small molecule agonists of the AP-1 signaling pathway - cell viability counter screen (AID 1159525); further: nearly all actives have a fitted effect of over 55% in size", "conditions": "ME-180 AP-1-bla cells viability, ATP luminescence, 5 h; series mostly up to 76.8 µM", "description": "National Center for Advancing Translational Sciences [NCATS]\nNIH Chemical Genomics Center [NCGC]\nU.S. Environmental Protection Agency [EPA]\nNational Institutes of Environmental Health Sciences [NIEHS]\nNational Toxicology Program [NTP]\nU.S. Food and Drug Administration [FDA]\nActivator protein-1 (AP-1), a transcription factor, plays an important role in tumor genesis by regulating genes involved in cell proliferation, differentiation, apoptosis, and angiogenesis. AP-1 activity is induced by a complex network of signaling pathways that involves extracellular signals, such as growth factors. The AP-1 protein complex formed from c-Fos and c-Jun binding to the AP-1 response element results in transcriptional activation of genes containing such elements within their promoter.\nLow molecular weight molecules have been discovered and developed to modulate various components of these signaling pathways, for example, MAP kinase inhibitors. However, many points of pathway modulation remain untested due to the lack of chemical probes making this signaling locus of general interest.\nUsing a beta-lactamase reporter-gene under control of the AP-1 response element, a cell-based assay [CellSensor(TM) AP-1-bla ME-180 developed by Invitrogen Corp.] was used to measure EGF-induced signaling. The Tox21 10K library compounds were measured for their ability to positively modulate the action of EC50 EGF on reporter gene activity. Compounds were screened in a 15-pt titration series in 1536-well format. The cytotoxicity of the Tox21 compound library against this cell line was tested in parallel by measuring the intra cellular ATP content in the same wells.\nTox21 Assay Protocol Summary:\n2500 cells/5uL in Opti-MEM medium containing 0.5% dialyzed FBS, 0.1 mM NEAA, 1 mM sodium pyruvate and 10 mM HEPES was dispensed into 1536-well black wall/clear bottom plates using a Multidrop dispenser and cells were cultured at 37 degrees Celsius overnight. Next day 23 nL of compounds dissolved in DMSO, positive controls or DMSO were delivered to each well using a pin tool. The plates were incubated at 37 degrees Celsius for 5 hours. 1 uL of LiveBLAzerTM B/G FRET substrate (Solution A+B+C+D) was added to each well using a Flying Reagent Dispenser. After incubated at room temperature for 2.5 hours the plates were measured on an EnVision plate reader at Excitation 405nm, Emission1=460nm and Emission 2=530nm. The %Activity was determined from the ratio of 460nm/530nm.\nAfter the plates were read for Beta-Lactamase assay on Envision; 3 ul Cell Titer Glo (Promega) was added to measure the cytotoxicity and the plates were then incubated at RT in dark for 30 min. The luminescence was read on ViewLux (Perkin Elmer, Shelton, CT) using 6 sec exposure. ViewLux data was expressed as relative luminescence units.\nFor primary data analysis, raw plate reads for each titration point were first normalized relative to […] EGF control (100%) and DMSO only wells (basal, 0%).\nFor primary data analysis for viability assay, raw plate reads for each titration point were first normalized Tetra n-octyl ammonium bromide control (-100%) and DMSO (control, 100%).", "values": [{"smiles": "C=CCOc1c(Br)cc(Br)cc1Br", "outcome": "inactive"}, {"smiles": "Cc1ccc(S(=O)(=O)NC(=O)NC2CCCCCCC2)cc1", "outcome": "inactive"}, {"smiles": "CN[C@@H]1[C@@H](O)[C@@H](O[C@@H]2[C@H](O)[C@H](O[C@H]3OC(CN)=CC[C@H]3N)[C@@H](N)C[C@H]2N)OCC1(C)O", "note": "(stereo not given in full)", "outcome": "inactive"}, {"smiles": "Nc1nc(=O)n([C@@H]2O[C@H](CO)[C@@H](O)[C@@H]2F)cc1I", "outcome": "inactive"}, {"smiles": "CCCCCCCCCCCCCC(=O)OC", "outcome": "inactive"}, {"smiles": "CCCCCN(CCCOC)C(=O)C(CCC(=O)O)NC(=O)c1ccc(Cl)c(Cl)c1", "note": "(stereo not given)", "outcome": "inactive"}, {"smiles": "F[Si-2](F)(F)(F)(F)F", "outcome": "inactive"}, {"smiles": "COCC(=O)Nc1c(I)c(C(=O)NCC(O)CO)c(I)c(C(=O)N(C)CC(O)CO)c1I", "note": "(stereo not given)", "outcome": "inactive"}, {"smiles": "O=C(Oc1ccccc1C(=O)O)c1ccccc1O", "outcome": "inactive"}, {"smiles": "CNCc1ccccc1", "outcome": "inactive"}, {"smiles": "C[C@H]1O[C@H](O[C@H]2[C@H](O)[C@@H](O)[C@@H](O[C@H]3[C@H](O)[C@@H](O)[C@H](O)O[C@@H]3CO)O[C@@H]2CO)[C@H](O)[C@@H](O)[C@@H]1N[C@H]1C=C(CO)[C@@H](O)[C@H](O)[C@H]1O", "outcome": "inactive"}, {"smiles": "Cc1nc2ccccc2c(=O)o1", "outcome": "inactive"}, {"smiles": "CO/N=C(/C(=O)N[C@@H]1C(=O)N2C(C(=O)O)=C(Cn3nnc(C)n3)CS[C@H]12)c1csc(N)n1", "outcome": "inactive"}, {"smiles": "C[CH2][Ge]([Cl])([CH2]C)[CH2]C", "outcome": "inactive"}, {"smiles": "CC(C)COC(=O)/C=C/c1ccccc1", "outcome": "inactive"}, {"smiles": "CCN(CCO)c1cccc(C)c1", "outcome": "inactive"}, {"smiles": "CCOc1ccc(NC(=O)OC(C)C)cc1OCC", "outcome": "inactive"}, {"smiles": "CC(C)CCCC(C)CC=O", "note": "(stereo not given)", "outcome": "inactive"}, {"smiles": "COc1cc2c(Nc3ccc(Br)cc3F)ncnc2cc1OCC1CCN(C)CC1", "outcome": "inactive"}, {"smiles": "C=CCOc1cc(Cl)ccc1C(=O)NCCN(CC)CC", "outcome": "inactive"}, {"smiles": "CCCCC[Si](OCC)(OCC)OCC", "outcome": "inactive"}, {"smiles": "O=C1CC[C@H](C(=O)N2CCCCC2)N1", "outcome": "inactive"}, {"smiles": "O=C(c1ccc2c(c1)C(=O)OC2=O)c1ccc2c(c1)C(=O)OC2=O", "outcome": "inactive"}, {"smiles": "Cc1cc(O)c2c(c1)C(=O)c1cccc(O)c1C2=O", "outcome": "inactive"}, {"smiles": "COC(OC)C(C)c1ccccc1", "note": "(stereo not given)", "outcome": "inactive"}, {"smiles": "Cc1nc(C)nc(N2C[C@@H](C)N(c3ccnc([C@@H](C)O)n3)[C@@H](C)C2)n1", "outcome": "inactive"}, {"smiles": "C=C(C)C(=O)OC", "outcome": "inactive"}, {"smiles": "CCCCCCCCCCCCCCCCCCN(C)C", "outcome": "inactive"}, {"smiles": "CCN(Cc1cccc(S(=O)(=O)O)c1)c1ccccc1", "outcome": "inactive"}, {"smiles": "COc1cc2c3cc1Oc1cc(ccc1O)C[C@@H]1c4c(cc(OC)c(O)c4Oc4ccc(cc4)C[C@@H]3N(C)CC2)CC[N+]1(C)C", "outcome": "inactive"}, {"smiles": "O=C(O)c1ccccc1C(=O)Nc1ccc(S(=O)(=O)Nc2nccs2)cc1", "outcome": "inactive"}, {"smiles": "C[C@H](CCC(=O)NCC(=O)O)[C@H]1CC[C@H]2[C@@H]3[C@H](O)C[C@@H]4C[C@H](O)CC[C@]4(C)[C@H]3C[C@H](O)[C@]12C", "outcome": "inactive"}, {"smiles": "CC(C)(CO)[C@@H](O)C(=O)NCCCO", "outcome": "inactive"}, {"smiles": "Nc1cc(Cl)cc(S(=O)(=O)O)c1O", "outcome": "inactive"}, {"smiles": "O=C1OC(=O)c2ccccc21", "outcome": "inactive"}, {"smiles": "CCCOC(=O)CCCCC(=O)OCCC", "outcome": "inactive"}, {"smiles": "O=C(O)c1ccccc1C(=O)OCc1ccccc1", "outcome": "inactive"}, {"smiles": "CO[Si](CCCS)(OC)OC", "outcome": "inactive"}, {"smiles": "O=P(O)(O)OCC(O)CO", "note": "(stereo not given)", "outcome": "inactive"}, {"smiles": "O=S(=O)(O)CCO", "outcome": "inactive"}]}]}
